Laboratory results reported in PubChem BioAssay AID588453 (National Center for Advancing Translational Sciences (NCATS), 2011).
Values joined by “and” are separate entries in the source; they are usually repeats but may differ in a detail not shown here. Identical values can stand only once. About 4,000 (1%) of roughly 390,000 compounds were called active. Roughly 4% stayed inconclusive and do not appear here. This is one part of a sample in which actives are shown more often than they occur. Values without a mark were called inactive. Calls follow the shape of the dose curve; as a rule, active = well fitted inhibition curve with a large enough effect; inconclusive = small, poorly fitted or top-dose-only effect; inactive = no such curve, though single readings can be large or run the other way.

What follows are molecules tested against Thioredoxin reductase 1, cytoplasmic (Rattus norvegicus) (UniProt O89049) (assay: qHTS Assay for Inhibitors of Mammalian Selenoprotein Thioredoxin Reductase 1 (TrxR1): qHTS). Details: recombinant rTrxR1, NADPH fluorescence consumption, selenite substrate; series mostly up to 114 µM; activity change, negative = inhibition: at the top concentration.
Source text: The selenoprotein thioredoxin reductase (TrxR; EC 1.8.1.9) is a FAD containing homodimeric pyridine nucleotide-disulfide oxidoreductase with many cellular roles. Together with NADPH and its prime substrate thioredoxin (Trx), the enzyme forms the core of the Trx system. The mammalian Trx system exerts a wide spectrum of functions including redox regulation, antioxidant defense, regulation of transcription factors as well as support of cell growth and replication. Many of these functions involve the reduction of Trx, which may subsequently reduce a number of different substrates including ribonucleotide reductase, peroxiredoxins or NFkB. Mammalian TrxR itself also has a broad substrate specificity, reducing both protein and non-protein substrates, including low molecular weight compounds such as dehydroascorbate, lipoic acid, ubiquinone, and juglone. In addition, several drugs in clinical use for anticancer treatment are indeed known to target TrxR1.
This BioAssay is a validation of an NADPH fluorescence-based, dual-purpose qHTS rTrxR1 assay designed to find potential inhibitors and substrates of rTrxR1. For this particular BioAssay, actives are potential inhibitors. See related BioAssay for substrate data deposition.
NIH Molecular Libraries Probe Production Network [MLPCN]
NIH Chemical Genomics Center [NCGC]
Assay Provider: Elias Arner, Karolinska Institute
Assay protocol: 2 uL of reagents (buffer in column 4 as negative control and 90 nM rTrxR1 in columns 1-3 and 5-48) were dispensed into Greiner black solid-bottom 1,536-well assay plates, followed by 1 uL of NADPH (400 uM final concentration) to each well. The plates were centrifuged at 1000 rpm for 15 seconds and subsequently incubated for 5 min at room temperature (~22 deg C) to allow for rTrxR1 reduction. Compounds (23 nL) were then transferred via Kalypsys pin tool equipped with 1536-pin array (10 nL slotted pins, V&P Scientific, San Diego, CA). In addition, a duplicate 2-fold serial dilution of the control compounds auranofin, a known gold-based TrxR1 inhibitor, and juglone (5-hydroxy-1,4-naphthoquinone), a natural TrxR1 substrate, were pin-transferred to columns 2 and 3, respectively. After incubation for 15 min at room temperature (~22 deg C), 1 uL of selenite (400 uM final concentration) were dispensed to each well. The plate was immediately transferred to a ViewLux high-throughput CCD imager (PerkinElmer), wherein kinetic measurements of NADPH fluorescence (Ex 340 nm, Em 450 nm) were acquired (8 minute kinetic read, see Table 1). Read 1 was utilized to assess the capacity of a compound to serve as an rTrxR1 substrate, i.e. a decrease in NADPH fluorescence compared to the no-compound background is an indication of a substrate behavior for that particular compound. For inhibitory activity of a compound, delta values, computed as the difference in fluorescence intensity between the first and last reads of an 8-minute time kinetic window, were used. All reagents were diluted in an assay buffer consisting of 50 mM Tris-HCl, pH 7.5, 2 mM EDTA, and 0.01% Tween-20.
Throughout the screen, reagent bottle and all liquid lines were made light-tight to minimize reagent degradation. All screening operations were performed on a fully integrated robotic system (Kalypsys, San Diego, CA) containing one RX-130 and two RX-90 anthropomorphic robotic arms (Staubli, Duncan, SC). Library plates were screened starting from the lowest and proceeding to the highest concentration, and a 'double-pinning' step of the highest concentration was required to access higher concentrations of compounds. Vehicle-only plates, with DMSO being pin-transferred to the columns 5-48, were inserted uniformly at the beginning and the end of each library in order to monitor and record any shifts in the background, which can be affected by reagent dispensers or loss in enzyme activity over time. […]
% is scaled to controls: 0 for no effect and ±100 for the full control effect; potency is read from the fitted curve at half-maximal effect.
Also: nearly all actives have a fitted effect of over 65% in size.

Chain of Thioredoxin reductase 1, cytoplasmic (Rattus norvegicus) (O89049 whole entry, looked up): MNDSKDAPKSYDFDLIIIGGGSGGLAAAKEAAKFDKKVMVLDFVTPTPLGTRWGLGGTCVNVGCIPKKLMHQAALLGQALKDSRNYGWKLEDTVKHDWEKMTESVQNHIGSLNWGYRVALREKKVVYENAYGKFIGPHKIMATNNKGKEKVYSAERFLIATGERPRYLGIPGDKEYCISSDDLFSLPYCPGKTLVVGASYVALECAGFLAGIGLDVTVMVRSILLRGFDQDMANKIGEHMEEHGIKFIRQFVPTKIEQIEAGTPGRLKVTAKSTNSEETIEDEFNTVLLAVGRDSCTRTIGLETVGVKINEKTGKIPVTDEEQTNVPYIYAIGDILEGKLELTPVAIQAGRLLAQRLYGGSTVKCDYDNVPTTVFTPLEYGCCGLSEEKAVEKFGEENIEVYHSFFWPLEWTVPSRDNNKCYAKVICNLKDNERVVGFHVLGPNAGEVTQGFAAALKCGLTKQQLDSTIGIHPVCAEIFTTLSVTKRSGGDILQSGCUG

Compound	Potency	activity change, negative = inhibition
CCOc1ccc(CN(CCCl)CCCl)cc1C(=O)OC	15.8 µM (active)	
CC(=O)NBr	inactive	
Cc1ccc(Cn2c(C)c3cnn(CC(=O)N4CCC5(CC4)OCCO5)c(=O)c3c2C)cc1		-10.4%
CCCCn1c(O)c(C(CC)=NCc2ccco2)c(=O)[nH]c1=O		-10.3%
COCc1cc(OC(=O)N(C)C)nc(-c2ccc(C)c(Cl)c2)n1		-11.1%
c1cncc(CNCCc2c[nH]c3ccccc23)c1		13%
CCOc1ccc(-c2cc(C)n3nc(C(=O)Nc4ccc(C)c(C)c4)cc3n2)cc1		47.3%
COc1ccc(S(=O)(=O)NCc2ccc(C(=O)N3CCC4(CC3)OCCO4)cc2)cc1		-0.636%
CC(=O)c1c(O)c(C)c(O)c(Cc2c(O)c3c(c(C(=O)/C=C/c4ccccc4)c2O)OC(C)(C)C=C3)c1O	28.2 µM (active) and 11.2 µM (active)	
CCC1(C)CC(=O)NC1=O (stereo not given)	inactive	
O=c1c2ccccc2nc(/C=C/c2ccco2)n1-c1ccccc1O	15.8 µM (active)	
Cc1ncsc1CCCl		-10.7% [at 57.1 µM]
O=C(CN1CCCC1=O)NCCc1ccccc1		14.9%
COc1ccc(OC)c(NC(=O)Cn2c(=O)oc3ccccc32)c1		25.1%
O=P1(Oc2ccccc2)CC(O)C(O)C(COCc2ccccc2)O1 (stereo not given)		14.5%
C[C@@H]1C[C@@H]2O[C@H]2/C=C\C=C\C(=O)Cc2c(Cl)c(O)cc(O)c2C(=O)O1	12.6 µM (active)	
c1ccc(CCNC2CCCCCC2)cc1		8.58%
CC(C)c1c(CN(C)C(C)Cc2ccccc2)n(C)n(-c2ccccc2)c1=O (stereo not given)		-6.1%
CC(=O)c1ccc(OC(NC(=O)Cc2ccccc2)C(Cl)(Cl)Cl)cc1 (stereo not given)	10 µM (active)	
COc1cc(Cl)ccc1Nc1ncc(C(=O)N2CCN(c3ccccc3OC)CC2)c2ccccc12		107%

Compound	Potency	activity change, negative = inhibition
CC1CCC(N(C)C2CCN(C)CC2)CC1 (stereo not given)		-4.72%
CCC(=NCc1ccco1)c1c(O)n(Cc2ccccc2)c(=O)[nH]c1=O	14.1 µM (active)	
O=C1N=c2ccccc2=C/C1=C\c1c(O)[nH]c(=S)[nH]c1=O	17.8 µM (active)	
CC(=O)Cc1ccc(OC(C)C)cc1		-10.4% [at 57.1 µM]
CCCCN1C2CCC1CC(OC(c1ccc(F)cc1)c1ccc(F)cc1)C2 (stereo not given)		3.2%
COC(=O)C1=C(c2ccc(F)cc2OCc2ccccc2)C[C@@H]2CC[C@H]1N2C(=O)NCc1ccc(Cl)cc1		18.9%
O=C(Cn1c(=O)n(CC2CS2)c2ccccc21)N1CCCCC1 (stereo not given)		10.1% [at 57.1 µM]
O=C1CC(=O)N(Cc2ccccc2)C(=O)N1CCCCCCN1C(=O)CC(=O)N(Cc2ccccc2)C1=O	2.82 µM (active)	
CCCCCCN=C(CC)c1c(O)n(CCCC)c(=O)[nH]c1=O		4.26% [at 57.1 µM]
CCOP(=O)(OCC)C(NC(=O)c1ccc(OC)cc1)C(Cl)(Cl)Cl (stereo not given)		16.1%
Cc1ccccc1NC(=O)COC(=O)c1cc(C)n(C2CC2)c1C		-13.9%
O=C1NC(=O)C(Cc2ccccc2)C(=O)N1		-9.71% [at 2.29 µM]
Cn1cc(/C=C/c2nc3ccccc3c(=O)n2-c2ccccc2)c2ccccc21		-11.5%
CCOc1ccc(C2SCC(=O)Nc3c2c(C)nn3C2CCOC(C)(C)C2)cc1 (stereo not given)		-18%
O=C1NC(=O)N(c2ccccc2)C(=O)/C1=C/c1ccc([N+](=O)[O-])s1	22.4 µM (active)	
CC(C)(C)c1ccc(CN2C(=O)CN=C(c3ccccc3)c3ccccc32)cc1		1.72%
C[N+]1(C)CCOC(O)(c2ccc(-c3ccc(C4(O)C[N+](C)(C)CCO4)cc3)cc2)C1 (stereo not given)	inactive	
Cc1ccc(-n2c(C)cc(/C=C3\C(=O)NC(=O)N(C)C3=O)c2C)cc1C		-0.889%
CCOC(=O)c1ncn2c1[C@@H]1CCCN1C(=O)c1cc(OC)ccc1-2	inactive	
COCCNC(=O)CN1C2CCC1CC(O)(c1cccnc1)C2 (stereo not given)		8.33% [at 57.1 µM]
